From PubChem BioAssay (NCI) come the findings set out here.

Test systems include DU-145 prostate; K-562 leukemia; MALME-3M melanoma; MDA-MB-231 breast; RXF 393 renal; SF-268 CNS; SF-295 CNS; SF-539 CNS; UACC-257 melanoma; M14 melanoma; HCT-15 colon; HT29 colon; SNB-75 CNS; SNB-19 CNS; U251 CNS; PC-3 prostate; SK-MEL-5 melanoma; UACC-62 melanoma; LOX IMVI melanoma; SK-MEL-28 melanoma.
Common to all, as to test: NCI-60 one-dose screen, 48 h (100 = growth as untreated, 0 = no growth, -100 = all killed)
Common to all, as to details: 10 µM unless noted

SMILES strings stand for the structures. This is part of a sample that, as a whole, favours compounds with a hit. Of some 83,000 tested, about 20% had one in any assay.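 Treatment: one concentration, 48 hours, 96-well format. Scoring: percent growth, with anything below 10 considered active.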 A number with no mark means an inactive call. Active and inactive are the calls of the source.

With `N#Cc1nc(-c2ccccc2)oc1S(=O)(=O)N1CCOCC1`, the growth with DU-145 prostate is 103%; in the test with K-562 leukemia, 5.21% (active); in the test on MALME-3M melanoma, 39.6%; in the test with MDA-MB-231 breast, 98.3%; in the test with RXF 393 renal, 91%; in the test on SF-268 CNS it was 108%. Further, the growth was 98.5% in the test with SF-295 CNS; 101% in the test on SF-539 CNS; 92.8% with UACC-257 melanoma; 61.7% in the test on M14 melanoma; -15.4% (active) in the test with HCT-15 colon; 99.5% in the test with HT29 colon. In addition, the growth with SNB-75 CNS is 94.4%; with SNB-19 CNS, 91.7%; in the test on U251 CNS it was 93.7%; in the test on PC-3 prostate it was 100%; in the test with SK-MEL-5 melanoma it was 91.6%; with UACC-62 melanoma, 91%. The growth in the test on LOX IMVI melanoma was 68.2%; in the test with SK-MEL-28 melanoma it was 106%.

For `O=C(NCc1ccccc1)Nc1ccccc1CNc1nc(Nc2ccc(OCCN3CCCC3)cc2)ncc1Cl`, the growth in the test on DU-145 prostate was 78.4%; with K-562 leukemia it was 64.5%; with MALME-3M melanoma it was 90.7%; in the test on MDA-MB-231 breast it was 97%; with RXF 393 renal, 79.4%; in the test with SF-268 CNS, 83.2%. Moreover, the growth with SF-295 CNS was 95.5%; in the test on SF-539 CNS it was 92.4%; with UACC-257 melanoma, 102%; in the test on M14 melanoma, 99.7%; in the test on HCT-15 colon it was 56.6%; in the test with HT29 colon it was 68.4%. Moreover, the growth in the test on SNB-75 CNS is 82.4%; in the test on SNB-19 CNS, 94.3%; with U251 CNS, 45.5%; with PC-3 prostate, 94.5%; in the test on SK-MEL-5 melanoma it was 95.2%; in the test on UACC-62 melanoma it was 98.6%. Moreover, the growth in the test with LOX IMVI melanoma is 88.8%; with SK-MEL-28 melanoma, 105%.

Consider `COc1ccc2c3c([nH]c2c1)C(=O)c1nc(C)ccc1C3=O`, for which the growth with DU-145 prostate is -73.2% (active); with K-562 leukemia, 40.7%; with MALME-3M melanoma, -61.8% (active); in the test with MDA-MB-231 breast, 49.8%; with RXF 393 renal it was 69.9%; in the test with SF-268 CNS it was 69.5%. Also, the growth is 45.8% in the test with SF-295 CNS; 54.8% with SF-539 CNS; 32.7% in the test on UACC-257 melanoma; 19% in the test with M14 melanoma; 22.3% in the test on HCT-15 colon; 74.9% in the test on HT29 colon. Also, the growth is -4.19% (active) with SNB-75 CNS; 46.1% in the test on SNB-19 CNS; 45.6% in the test on U251 CNS; 45.7% in the test on PC-3 prostate; -95.1% (active) in the test on SK-MEL-5 melanoma; -29.3% (active) in the test with UACC-62 melanoma. Moreover, the growth with LOX IMVI melanoma is 19.1%; in the test on SK-MEL-28 melanoma it was 83.7%.

For the compound `NC(=O)CCC(C(=O)O)N1C(=O)c2ccc(O)cc2C1=O` (stereo not given), the growth is 118% in the test on DU-145 prostate; 72.2% with K-562 leukemia; 157% in the test on MALME-3M melanoma; 113% in the test on MDA-MB-231 breast; 115% in the test on RXF 393 renal; 111% with SF-268 CNS. Besides, the growth is 91.7% in the test with SF-295 CNS; 106% in the test on SF-539 CNS; 107% with UACC-257 melanoma; 108% in the test on M14 melanoma; 101% with HCT-15 colon; 119% in the test on HT29 colon. The growth in the test on SNB-75 CNS is 128%; in the test on SNB-19 CNS, 110%; with U251 CNS, 100%; in the test with PC-3 prostate, 98.6%; in the test on SK-MEL-5 melanoma it was 107%; in the test with UACC-62 melanoma, 111%. Also, the figures for the growth in the test with LOX IMVI melanoma and with SK-MEL-28 melanoma were 97.2% and 124%, respectively.

Consider `O=C(O)CNC1=C(Cl)C(=O)c2ccccc2C1=O`, for which the growth is 112% in the test on DU-145 prostate; 93.4% in the test on K-562 leukemia; 118% in the test with MALME-3M melanoma; 83% with MDA-MB-231 breast; 128% in the test with RXF 393 renal; 103% in the test with SF-268 CNS. The growth was 92.1% with SF-295 CNS; 123% in the test on SF-539 CNS; 91.1% with UACC-257 melanoma; 98.3% in the test on M14 melanoma; 100% in the test on HCT-15 colon; 103% in the test on HT29 colon. In addition, the growth with SNB-75 CNS was 86.5%; in the test on SNB-19 CNS, 96.5%; in the test with U251 CNS, 91.1%; with PC-3 prostate, 77.7%; with SK-MEL-5 melanoma, 112%; in the test with UACC-62 melanoma, 93.6%. Also, the growth with LOX IMVI melanoma is 84%; in the test on SK-MEL-28 melanoma, 113%.

As for `C=C(C)[C@@H]1CC[C@]2(C(=O)NCC#CCN3CCN(C)CC3)CC[C@]3(C)[C@H](CC[C@@H]4[C@@](C)(CCC#N)[C@H](C(=C)C)CC[C@]43C)[C@@H]12`, the growth in the test with DU-145 prostate is 57.5%; in the test on K-562 leukemia, 2.05% (active); in the test with MALME-3M melanoma, 56.9%; in the test with MDA-MB-231 breast, 42.1%; with RXF 393 renal it was 39.8%; in the test on SF-268 CNS it was 62.4%. For the same compound, the growth with SF-295 CNS was 94.2%; in the test with SF-539 CNS it was 66%; in the test on UACC-257 melanoma it was 56.7%; in the test on M14 melanoma, 5.09% (active); in the test with HCT-15 colon, 20%; in the test with HT29 colon, -12.7% (active). The growth is 64.7% in the test on SNB-75 CNS; 78.2% in the test with SNB-19 CNS; 45.3% in the test with U251 CNS; 35.5% in the test on PC-3 prostate; 64.6% in the test with SK-MEL-5 melanoma; -8.49% (active) in the test on UACC-62 melanoma. Further, the growth in the test with LOX IMVI melanoma is 10.4%; with SK-MEL-28 melanoma it was 78.1%.

In the case of `Cc1ccc(/C=C2\CN(C(=O)OC(C)(C)C)C/C(=C\c3ccc(C)cc3)C2=O)cc1`, the growth in the test on DU-145 prostate was 38.7%; in the test on K-562 leukemia, 3.47% (active); in the test with MALME-3M melanoma it was 83.5%; with MDA-MB-231 breast it was 88.3%; with RXF 393 renal, 99.4%; in the test with SF-268 CNS, 49.1%. The growth was 89.9% with SF-295 CNS; 90.4% in the test with SF-539 CNS; 79.4% in the test with UACC-257 melanoma; 43% in the test on M14 melanoma; 1.94% (active) in the test on HCT-15 colon; -49.9% (active) in the test on HT29 colon. Moreover, the growth with SNB-75 CNS was 79.7%; with SNB-19 CNS it was 71.4%; in the test on U251 CNS, 12.4%; in the test on PC-3 prostate it was 29.9%; in the test with SK-MEL-5 melanoma, 78.9%; with UACC-62 melanoma, 56.5%. Moreover, the growth is -63.2% (active) in the test on LOX IMVI melanoma and 87.3% with SK-MEL-28 melanoma.

Take `CC(C)c1ccc(COCc2cc(CN3CCCC3)c(O)c3ncccc23)cc1`: the growth is 18.6% in the test on DU-145 prostate; 3.96% (active) in the test on K-562 leukemia; 8.44% (active) in the test on MALME-3M melanoma; 8.36% (active) with MDA-MB-231 breast; 3.03% (active) in the test on RXF 393 renal; 8.66% (active) in the test on SF-268 CNS. Moreover, the growth in the test with SF-295 CNS is 4.84% (active); in the test on SF-539 CNS, -22.1% (active); in the test on UACC-257 melanoma, -12.8% (active); in the test with M14 melanoma it was -6.21% (active); with HCT-15 colon, -35.5% (active); with HT29 colon, 30.5%. Besides, the growth in the test with SNB-75 CNS is 25.9%; in the test with SNB-19 CNS it was 17.3%; in the test on U251 CNS, -13.2% (active); in the test with PC-3 prostate, 11.6%; with SK-MEL-5 melanoma, 4.48% (active); in the test with UACC-62 melanoma it was -9.84% (active). In addition, the growth is -33% (active) with LOX IMVI melanoma and 27.3% in the test on SK-MEL-28 melanoma.
